Bioassay records: PubChem BioAssay, National Center for Advancing Translational Sciences (NCATS)
GLP1R inv ag: qHTS of GLP-1 Receptor Inverse Agonists (Inhibition Mode) | HEK293 GLP-1R CRE-luciferase, luminescence, 24 h; GLP-1R form is constitutively active | 410,000 tested, 1.6% active | Potency, µM (doses to about 38.3 µM), without a hit: top-dose activity change, negative = inhibition, most hits filed as inhibitors; note: % is set by controls: 0 for no effect and ±100 for the full control effect; nearly all actives have a fitted effect of over 55% in size
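Cells are plated, allowed 12 hours at 37 deg C, then treated with compounds for 24 hr before luciferase detection reagent is added and luminescence is read after 12 min at room temperature. The HEK293 line carries constitutively active GLP-1R with a cAMP-responsive reporter.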
ClpP mod: qHTS Assay for Activators of ClpP; purified B. subtilis ClpP, FRET peptide cleavage, 20 min; Potency, µM (highest dose often 57.5 µM), for the others: at the highest dose activity change, negative = active; 340,000 tested, 1.9% active; ATP-dependent Clp protease proteolytic subunit (Bacillus subtilis (strain 168)), P80244; AID 651965, 2013; active = well fitted falling curve with a large enough effect; inconclusive = small, poorly fitted or top-dose-only effect; inactive = no such curve, though single readings can be large or run the other way; note: the source files actives as falling curves though it sought activators and does not explain the sign; nearly all actives have a fitted effect of over 65% in size
Target sequence (P80244 whole entry, looked up): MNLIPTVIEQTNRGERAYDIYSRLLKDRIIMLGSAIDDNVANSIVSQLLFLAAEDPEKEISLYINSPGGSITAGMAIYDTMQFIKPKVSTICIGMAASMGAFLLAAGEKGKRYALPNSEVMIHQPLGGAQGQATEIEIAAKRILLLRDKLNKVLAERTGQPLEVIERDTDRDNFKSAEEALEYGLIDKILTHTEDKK
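Buffer: 100 mM Tris/HCl pH8, 100 mM KCl, 0.05% low protease BSA, 2.5% glycerol, 0.01% Tween-20. ClpP 10 microg/mL final; 20 min RT; delta FRET normalized to ADEP and DMSO controls.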
HEK293 tox: qHTS of GLP-1 Receptor Inverse Agonists: Cytotox Screen; HEK293 cAMP-luciferase reporter cells, luminescence, 24 h; Potency, µM (titrated, usually from 38.3 µM), without a hit: at the highest dose activity change, negative = inhibition, actives largely listed as inhibitors; 410,000 tested, 0.13% active;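 note: loss of luciferase light is scored as toxicity; % is set by controls: 0 for no effect and ±100 for the full control effect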
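Quantitative HTS format, 1536 wells, 200 cells/uL seeded. Compounds: 23 nL, 24 h, 37 °C. Detection: luciferase reagent, luminescence at 12 min RT; decreased signal taken as cytotoxic.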
GLP-1R agonist: qHTS of GLP-1 Receptor Agonists. Glucagon-like peptide 1 receptor (Homo sapiens), P43220. HEK293 GLP-1R CRE-luciferase, luminescence, 4-6 h; cells express a hypersensitive GLP-1R form. Potency, µM (series often up to 45.6 µM), without a hit: top-dose activation, most hits filed as activators. 380,000 tested, 0.007% active; note: % of control where 0% means no effect
Numbers without * were called inactive. Rows were chosen to be rich in hits. Some 3.2% of all compounds tested hit in one or more screens of this group. Unless noted, calls come from the whole dose curve; as a rule, active = well fitted curve in the direction sought with a large enough effect; inconclusive = small, poorly fitted or top-dose-only effect, or another doubt; inactive = no such curve, though single readings can be large; an effect the other way counts as inactive or inconclusive. Potency is the fitted concentration of half-maximal effect.

For CC(C)N=C(NS(=O)(=O)c1ccccc1)C(Cl)(Cl)Cl the results were GLP1R inv ag 3.98µM*, ClpP mod 0.6%, HEK293 tox inconclusive and GLP-1R agonist -7.1%.
CCOC(=O)c1cccc(N2C(=O)C3C4C=CC(CC4)C3C2=O)c1 (centres undefined) was read as GLP1R inv ag 3.16µM*, HEK293 tox -6.4% and GLP-1R agonist 4.4%.
CCOC(=O)c1ccccc1NC(=O)c1cc2c(=O)oc3ccc(C)cc3c2s1 was read as GLP1R inv ag 12.8%, ClpP mod -2.2%, HEK293 tox 4.8% and GLP-1R agonist -0.2%.
Screening Cc1nc2c([nH]1)C1(CCN(Cc3ccccc3)CC1)C(C#N)=C(N)O2 returned GLP1R inv ag -20.4%, ClpP mod 15.8µM*, HEK293 tox 12.4% and GLP-1R agonist -12.9%.
COc1ccc(C(C(=O)NC2CCCC2)N(C(=O)c2ccoc2C)c2ccccc2)cc1 (centres undefined) was read as GLP1R inv ag inconclusive, ClpP mod 2.0%, HEK293 tox -11.2% and GLP-1R agonist 8.2%.
For C[N+]1(C)[C@@H]2CC(OC(=O)C(O)(c3cccs3)c3cccs3)C[C@H]1[C@@H]1O[C@@H]12 (some centres undefined) the results were GLP-1R agonist -1.9%.
Screening COc1ccc(-n2c(C)c(C(C)=O)c3cc(OC(=O)c4ccc(C)cc4)ccc32)cc1 returned GLP1R inv ag inconclusive, ClpP mod 1.3% and HEK293 tox -19.6%.
Screening C=CCn1c(N)c(C(=O)NCC2CCCO2)c2nc3ccccc3nc21 (centres undefined) returned GLP1R inv ag 26.7%, ClpP mod 8.91µM*, HEK293 tox inactive and GLP-1R agonist 19.0%.
`CC(=O)Nc1ccc(S(=O)(=O)NCCC(=O)OC(C)C(=O)c2ccc(C)cc2)cc1` (centres undefined) gave GLP1R inv ag -7.3%, ClpP mod 1.9%, HEK293 tox -0.3% and GLP-1R agonist -1.0%.
`C#CCn1c(S(=O)(=O)Cc2ccc(F)cc2)nc(-c2ccccc2)c1-c1ccccc1` gave GLP1R inv ag 5.62µM*, ClpP mod -16.7%, HEK293 tox 3.8% and GLP-1R agonist -3.5%.
COC(=O)CCc1nc2cc(Cl)ccc2n(Cc2ccccc2)c1=O was read as GLP1R inv ag inconclusive, ClpP mod inconclusive, HEK293 tox 3.1% and GLP-1R agonist 23.7%.
`COc1cc2nc(SCC(=O)Nc3c(C)cc(C)cc3C)n3nc(CCn4c(C)nc5ccccc54)nc3c2cc1OC` gave GLP1R inv ag 2.0%, ClpP mod -6.6% and HEK293 tox 10.5%.
CCOC(=O)[C@H]1[C@H]2COc3ccc(Cl)cc3[C@@H]2N2C(=O)c3cc(F)c(F)cc3NC(=O)[C@@]12C was read as GLP1R inv ag 10µM*, ClpP mod -1.1%, HEK293 tox 6.4% and GLP-1R agonist 2.7%.
Screening Clc1cccc(-n2cc(-c3ccccc3)c3c(N4CCCCC4)ncnc32)c1 returned GLP1R inv ag 2.2%, ClpP mod inconclusive and HEK293 tox 9.3%.
For CCn1c(CNc2ccc(Cl)cc2)nnc1SCc1ccccc1 the results were GLP1R inv ag 11.2µM*, ClpP mod 0.7%, HEK293 tox -3.9% and GLP-1R agonist -12.8%.
Screening CCOc1ccc(S(=O)(=O)N2CCC(n3c(C)nc4cccnc43)CC2)cc1 returned GLP1R inv ag -20.5%, ClpP mod -0.4% and HEK293 tox 0.1%.
For Cc1ccccc1NC1=NC(=S)N(c2ccccc2)C12CCOC(C)(C)C2 (centres undefined) the results were GLP1R inv ag -5.6%, ClpP mod 1.2%, HEK293 tox -11.0% and GLP-1R agonist -10.2%.
COc1ccc(C(=O)NC(=S)N2CCN(c3ccccc3OC)CC2)cc1 was read as GLP1R inv ag inconclusive, HEK293 tox 4.47µM* and GLP-1R agonist 2.2%.
For CN(C)CCNc1ncnc2c1cnn2-c1ccc(Cl)cc1 the results were GLP1R inv ag 3.16µM*, ClpP mod 4.2%, HEK293 tox inconclusive and GLP-1R agonist -14.3%.
`O=C(Nc1nnc(SCc2ccc(F)cc2)s1)c1cccnc1Cl` gave GLP1R inv ag -6.8%, HEK293 tox -10.9% and GLP-1R agonist -2.9%.
Screening CCOc1ccccc1NC(=O)c1cc(S(=O)(=O)N2CCN(CC)CC2)ccc1Cl returned GLP1R inv ag inconclusive, ClpP mod -0.1%, HEK293 tox 4.8% and GLP-1R agonist 1.0%.
